This is a sample that favours compounds with a hit; in the whole collection about 9.4% have one here.
FLuc modulator: firefly luciferase modulation, counter-screen for miR-21 project; 360,000 compounds, 6.9% hits; AID 588342; P08659; Potency, µM (series often up to 57.5 µM), without a hit: at the top dose activity change, negative = inhibition, most hits filed as inhibitors; purified FLuc, Km substrates, luminescence inhibition;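 note: plate controls were vehicle for no effect and reference inhibitor for full effect; nearly all actives have a fitted effect of over 55% in size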
Target sequence (P08659 whole entry, looked up): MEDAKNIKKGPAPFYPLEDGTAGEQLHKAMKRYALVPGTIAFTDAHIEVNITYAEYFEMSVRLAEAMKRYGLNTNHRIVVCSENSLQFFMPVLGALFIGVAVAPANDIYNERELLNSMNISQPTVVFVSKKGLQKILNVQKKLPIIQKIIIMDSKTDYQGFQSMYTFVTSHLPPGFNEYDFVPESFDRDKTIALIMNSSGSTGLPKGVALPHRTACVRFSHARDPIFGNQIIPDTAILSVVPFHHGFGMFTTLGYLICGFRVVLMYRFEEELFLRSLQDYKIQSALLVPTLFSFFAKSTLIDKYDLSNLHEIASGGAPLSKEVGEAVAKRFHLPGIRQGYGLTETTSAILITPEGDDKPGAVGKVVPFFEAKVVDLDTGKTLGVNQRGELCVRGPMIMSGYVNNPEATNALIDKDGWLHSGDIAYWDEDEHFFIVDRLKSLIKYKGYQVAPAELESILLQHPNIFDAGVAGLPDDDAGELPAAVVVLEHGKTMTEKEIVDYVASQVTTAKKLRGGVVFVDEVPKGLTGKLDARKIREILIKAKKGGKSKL
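Purified P. pyralis luciferase, 10 nM final, with Km-level 10 uM D-luciferin and 10 uM ATP in 50 mM Tris acetate pH 7.5, 10 mM Mg acetate, 0.01% Tween-20, 0.05% BSA; 6-point qHTS titration about 60 µM downward; luminescence read.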
ELG1 DNA repair: inhibitors of ELG1-dependent DNA repair in HEK293T cells. HEK293T ELG1-luciferase reporter, luminescence, 16 h; DNA damage induced by 5-fluorouridine. Potency, µM (titrated, usually from 46.1 µM), for inactives: at the highest dose activity change, negative = inhibition, actives largely listed as inhibitors. 330,000 compounds, 2.3% hits. AID 504467; note: % is set by controls: 0 for no effect and ±100 for the full control effect; nearly all actives have a fitted effect of over 55% in size
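Overnight (16 hr) co-exposure of 2,000 cells/well to 5-fluorouridine and compound at 37 °C preceded detection. Luciferase was quantified via ONE-Glo luminescence; loss of signal denotes inhibition.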
Rab9 prom act: Rab9 promoter activation | Huh7 Rab9 promoter-luciferase reporter, luminescence, 24 h | Potency, µM (highest dose often 9.22 µM), for the others: at the top dose activation, negative = inhibition, most hits filed as activators | 320,000 compounds, 2.8% hits; note: % of control where 0% means no effect; nearly all actives have a fitted effect of over 60% in size
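Huh7 cells stably carrying a Rab9 promoter-luciferase reporter, 1500 cells per well in OP-MEM I with 10% FBS, treated with compound 24 hours at 37C. Luciferase activity read by luminescence after 10 minutes with Amplite reagent.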
ELG1 genotoxic: induces genotoxicity in HEK293T cells with luciferase-tagged ELG1. HEK293T ELG1-luciferase reporter, luminescence, 16 h. Potency, µM (highest dose often 46 µM), for the others: at the top dose activity change, positive = activation, most hits filed as activators. 330,000 compounds, 1.3% hits. AID 504466; note: % of control where 0% means no effect; nearly all actives have a fitted effect of over 60% in size
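DMSO vehicle served as control against compound-treated ELG1-luciferase HEK293T cells; exposure lasted 16 hr at 37 °C and 5% CO2, followed by ONE-Glo luminescence detection after 30 min.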
SMN2 splice enh: enhancers of SMN2 splice variant expression | 210,000 compounds, 2.8% hits | AID 1458 | HEK293 SMN2-luciferase splicing reporter, luminescence, 30-36 h | Potency, µM (doses to about 46.1 µM), for the others: top-dose activity change, positive = activation, most hits filed as activators; note: % of control where 0% means no effect; nearly all actives have a fitted effect of over 55% in size
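HEK293 cells carry an SMN2 minigene-luciferase reporter in which exon 7 inclusion puts luciferase in frame. Cells were seeded at 2000 cells/well, attached for 10-12 hours, then exposed to compounds for 30-36 hours at 37C before ONE-Glo luminescence.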
NPC1 prom act: activates the NPC1 promoter; Huh7 NPC1 promoter luciferase reporter, 24 h; Potency, µM (highest dose often 9.22 µM), inactives show at the top dose activation, usual class: activators; 320,000 compounds, 2.4% hits; note: % of control where 0% means no effect; nearly all actives have a fitted effect of over 60% in size
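Huh7 cells stably carrying NPC1 promoter–luciferase, plated in Opti-MEM with 10% FBS for 2 h, were exposed to compound in DMSO for 24 h at 37 °C; luciferase reagent was added for 10 min and luminescence read.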
* = called active by the depositor; ? = inconclusive; . = no result shown; [ ] = remark or other dose. Calls come from the whole dose curve; as a rule, active = well fitted curve in the direction sought with a large enough effect; inconclusive = small, poorly fitted or top-dose-only effect, or another doubt; inactive = no such curve, though single readings can be large; an effect the other way counts as inactive or inconclusive. Potency is the fitted concentration of half-maximal effect.

SMILES | FLuc modulator | ELG1 DNA repair | Rab9 prom act | ELG1 genotoxic | SMN2 splice enh | NPC1 prom act
CC(=O)Nc1cccc(-c2csc(NCc3ccccc3)n2)c1 | 21µM* | -2% | -3% | 2% | . | -3%
CCC(=O)Nc1ccccc1-c1nc2ccccc2n(CC(=O)c2ccc(C)cc2)c1=O | 1% | . | . | . | . | .
COc1ccc(CN(C(=O)c2oc3cc(C)ccc3c2C)C2CCS(=O)(=O)C2)cc1OC (centres undefined) | 3% | 13µM* | 8% | 0% | . | 2%
C/C(=N\NC(=O)c1ccc2c(c1)OCO2)c1ccco1 | 9.5µM* | ? | 0.79µM* | 14% | 13µM* | ?
Cc1cc(-c2n[nH]c(=S)o2)c(C)n1-c1ccccc1 | 3µM* | ? | 2.5µM* | ? | 7.1µM* | ?
S=c1[nH]nc(CSCCOc2ccccc2)o1 | -18% | 9% | -3% | 1% | . | -1%
Cc1ccc2oc(-c3ccc(Cl)c(NC(=O)c4ccc(OC(C)C)cc4)c3)nc2c1 | ? | . | . | . | 0% | .
Cc1nnc(SCc2nnc(-c3ccccc3Br)o2)n1-c1ccccc1 | -14% | 5% | -1% | 1% | -11% | -1%
O=C(COc1cccc(C(F)(F)F)c1)N1CCN(c2ccc(O)cc2)CC1 | -11% | 16µM* | -3% | -11% | -15% | 1%
CCOC(=O)c1cccc(-c2ccc(C=O)o2)c1 | -18% | ? | 18% | 10% | 13% | 13%
O=C(c1ccc(CS(=O)Cc2ccccc2Cl)o1)N1CCN(c2ccccn2)CC1 (centres undefined) | -1% | 21µM* | -2% | -11% | . | -45%
COc1ccc(-c2noc(CCC(=O)NCCc3ccccc3)n2)cc1 | -18% | ? | 2% | -3% | . | 1%
COc1ccc(CCC(C)NC(=O)Cc2ccc(OC)c(OC)c2)c(OC)c1 (centres undefined) | -2% | 18µM* | -7%[1.84 µM] | -5% | . | -5%
C/C(=N\NC(=O)c1ccccc1O)c1cccc(NC(=O)c2ccccc2)c1 | 11µM* | 8% | 11% | 2% | . | 25%
COc1cc(/C=C2\SC(N)=NC2=O)ccc1O | ? | 10µM* | -4% | -22% | . | 1%
Cc1ccc2c(c1)cc1c(=O)n(CC(=O)N3CCCCC3)nc(C)n12 | -11% | . | . | . | -5% | .
Cc1ccc(-n2nnnc2CNC(=O)c2ccccc2F)cc1C | -1% | . | . | . | . | .
Cc1oc2ncn(CC(C)C)c(=O)c2c1C(=O)NCCCN1CCC(C)CC1 | -6% | . | . | . | . | .
CCCCCS(=O)(=O)CCCCCCCCCCn1c(-c2ccc(O)cc2)c(C)c2cc(O)ccc21 | . | . | . | . | -114% | .
Cn1nnc2c(N3CCN(c4ccccc4Cl)CC3)ncnc21 | -13% | . | . | . | . | .
CCn1c(SCC(=O)c2ccc(Cl)cc2)nnc1C(C)C | 19µM* | ? | ? | ? | 2% | ?
COc1ccccc1OCC(=O)Nc1oc(-c2ccccc2)c(-c2ccccc2)c1C#N | 2% | -14% | 2% | -11% | 7% | -4%
CC1CCN(C(=O)CSCc2ccc(Cl)cc2)CC1 | 19µM* | ? | 3.2µM* | 15µM* | ? | ?
Cc1cccc(-c2noc(-c3ccc(NC4CCCC4)c([N+](=O)[O-])c3)n2)c1 | -20% | . | . | . | . | .
O=C(CCC1CCCN(C(=O)c2ccccc2Cl)C1)N1CCN(c2ccccn2)CC1 (centres undefined) | 5% | ? | -2% | -9% | . | -3%
SMILES | FLuc modulator | ELG1 DNA repair | Rab9 prom act | ELG1 genotoxic | SMN2 splice enh | NPC1 prom act
CCOc1cccc2sc(N(Cc3cccnc3)C(=O)C3CCCCC3)nc12 | -3% | . | . | . | . | .
COc1cccc([C@@H]2Oc3ccc(OC)cc3C(=O)[C@H]2OC(=O)Nc2ccc(OC(F)F)cc2)c1 | . | . | . | . | -3% | .
Cc1cc(C)c2cc(C(=O)Nc3ccccc3)[nH]c2c1 | ? | 0% | 3.2µM* | ? | . | 4.5µM*
COC(=O)c1ccc(COc2cccc(OC)c2)o1 | ? | ? | -2%[1.84 µM] | 23µM* | 2% | -5%
COCC(=O)Nc1ccc(OC)c(Cl)c1 | 1% | ? | 10% | 12% | . | 11%
Cc1cc(C)cc(NC(=O)c2oc3ccc4c(c3c2C)C(=O)CC(C)(C)O4)c1 | 0.76µM* | . | . | . | . | .
Cc1ccc(F)c(NC(=O)/C(C#N)=C(\O)c2ccc(C(C)(C)C)cc2)c1 | 12µM* | -11% | 5% | 6% | ? | 8%
CCOC(=O)N1CCC(N2CCCC(C(=O)c3ccc4cc(OC)ccc4c3)C2)CC1 (centres undefined) | -11% | 23µM* | -4% | 0% | . | -5%
Cc1cc(OCC(=O)N(C)Cc2ccccc2)ccc1Br | 17µM* | ? | ? | 8% | . | ?
O=C(Nc1cccc(-c2ccc(N3CCOCC3)nn2)c1)c1ccc(F)cc1F | 1.1µM* | ? | 2.8µM* | ? | . | 2.8µM*
O=C(/C=C\NCC(=O)c1ccccc1)c1ccc2ccccc2c1 | 27µM* | ? | 16% | 10% | . | 17%
COc1ccc(OC)c(N=C(C)C2=C(O)COC2=O)c1 | 4% | -5% | -8% | 8% | 11µM* | -23%
COc1ccc(-n2c(SCC(=O)c3ccc(Cl)cc3)nc3c([nH]c4ccccc43)c2=O)cc1 | -3% | . | . | . | . | .
O=[N+]([O-])c1ccccc1OCCCOc1cccc2cccnc12 | 6.7µM* | ? | ? | ? | . | ?
Cc1ccc(-c2[nH]ncc2/C=C(\C#N)C(=O)NC2CCCCC2)cc1 | 0% | 9.2µM* | -4% | -6% | -24% | -3%
CC(=O)Nc1cccc(OCC(O)Cn2c(C)nc3ccccc32)c1 (centres undefined) | -2% | ? | -5% | -7% | -40% | -2%
NCC1O[C@@H](OC2C(N)CC(N)C(O)C2O[C@@H]2OC(CO)C(O)C2O)C(N)C(O)C1O (some centres undefined) | . | . | . | . | -1% | .
N#Cc1cccc(CS(=O)(=O)c2nc3ccccc3s2)c1 | . | . | . | . | 1% | .
CCCc1cc(=O)oc2c(C)c3c(cc12)CN(CCc1ccc(Cl)cc1)CO3 | -10% | . | . | . | 10% | .
Cc1cccc(Cn2cc3c(=O)n(CC(=O)Nc4ccc(C)c(F)c4)nc-3c3cc(F)ccc32)c1 | -14% | . | . | . | . | .
CCn1nc(NS(=O)(=O)c2ccc(NC(C)=O)cc2)c2cc3ccc(C)cc3nc21 | 27µM* | 13% | 1% | 2% | . | 1%
Cc1cccc(NC(=O)Cn2c(=O)n(CCc3ccccc3)c(=O)c3sc4ccccc4c32)c1 | 2% | . | . | . | 8% | .
CC(C)(C)c1ccc(-c2nc(C=O)c3ccccn23)cc1 | 15µM* | ? | 4% | 1% | -14% | 2%
Cc1nc(-c2ccc(Cl)cc2)sc1C(=O)O | 15µM* | ? | ? | ? | 11µM* | ?
CC(C)[C@@H](CC(=O)N[C@@H]1CCNC[C@H]1C(=O)N[C@H](CC(=O)N[C@@H](CCC(=O)O)CC(=O)O)Cc1c[nH]c2ccccc12)NC(=O)C[C@H](Cc1ccccc1)NC(=O)[C@@H]1CNCC[C@H]1N | . | . | . | . | -7% | .
CCOC(=O)Cc1csc(-n2sc3ccccc3c2=O)n1 | 9.5µM* | ? | 28% | ? | -1% | 22%

Source: PubChem BioAssay
